# Screening results deposited in PubChem by Broad Institute.
# The list is a sample of the results.
# aSyn 5UTR act – Activators via SNCA 5'UTR binding, MLPCN; alpha-synuclein 5'UTR reporter, activators screen; activity score, % (tested at 7.5 µM), hits read low; AID 1814; 7.1% of 300,000 active; in the data active = activity score below about -60%
# An asterisk follows results filed as active.
SMILES,aSyn 5UTR act
CCOc1ccc(C(=O)Nc2ncccc2Cl)cc1,-116*
O=C(NC(=S)Nc1ccc2[nH]ncc2c1)c1ccccc1,-115*
O=[N+]([O-])c1ccc(O)c(C=Nc2ccc3nc(-c4ccccc4)[nH]c3c2)c1,-166*
CC(Oc1cccc(Cl)c1)C(=O)Nc1ccc([N+](=O)[O-])cn1 (stereo not given),55
Cc1cccc(-n2cc(-c3ccc([N+](=O)[O-])cc3)[nH]c2=S)c1,-80*
Cc1nnc(SCCC(=O)Nc2nc(-c3ccccc3)ns2)s1,-86*
COc1ccccc1NC(=O)c1nc(S(=O)(=O)Cc2ccccc2)ncc1Cl,71
CC(=O)Nc1ccc2c(c1)C(=O)c1ccccc1C2=O,-185*
COc1ccc(NC(=O)COC(=O)c2c(F)cccc2Cl)cc1OC,-110*
CCCc1cc(C(=O)NC2CCCC2)no1,-94*
CCc1ccc(NC(=O)c2onc(C)c2Cl)cc1,-182*
C=CCOc1ccc(NC(=O)C(=O)NCCCn2ccnc2)cc1,51
COc1ccc(/C=C/C(=O)Nc2cc(C)on2)cc1,-216*
Cc1ccc(-n2nc3ccc(NC(=O)c4ccco4)cc3n2)cc1,-83*
C=CC[n+]1c(-c2ccc(Cl)cc2Cl)csc1Nc1ccc(NC(C)=O)cc1,94
O=C(N=C1N=C2C=CC=CN2Cc2ccccc21)c1ccc(S(=O)(=O)N2CCCC2)cc1,-134*
O=C(OCCN1CCOCC1)c1ccc2c(c1)OCCO2,-94*
O=C(N/N=C/c1ccc([N+](=O)[O-])o1)c1cc(-c2ccc(-c3ccccc3)cc2)nc2ccccc12,76
CCC(=O)NCCc1nc2cc(NC(=O)c3ccc(OC)cc3)ccc2n1C,-119*
C=C(C(=O)c1ccccc1)C(C)C(=C)C(=O)c1ccccc1,-149*
CCc1ccc(C(=O)Nc2nc3ccccc3[nH]2)cc1,88
COc1ccc(Nc2ncnc3sccc23)cc1,-98*
COc1cccc2cc(-c3nc(-c4cccs4)cs3)c(=O)oc12,-174*
Cc1sc2ncnc(N/N=C/c3ccccc3O)c2c1C,106
Cc1ccc(C(=O)CCC2CCCC2=O)cc1 (stereo not given),-100*
SMILES,aSyn 5UTR act
O=C(Nc1ccc2c(c1)nc1n2CCOC1)c1ccccc1,-80*
CC(C)c1cc(C(=O)NC2CCCCC2)no1,-148*
CCCc1ccc(OCc2nc(-c3ccc(NC(=O)c4ccco4)cc3)no2)cc1,-119*
Cc1cc(C(=O)NCCc2ccccc2)ccc1[N+](=O)[O-],-116*
CC(C)(C)SCCNC(=O)c1ccc(CN2CCc3ccccc3C2)cc1,-63*
C=C(C)Cn1cnc2c(oc3nc4c(cc32)CCCC4)c1=O,-85*
Cc1cccc(C(=O)NNC(=O)c2ccc(Cl)cc2)c1O,-141*
O=C(Cc1nc2ccccc2[nH]1)c1ccc([N+](=O)[O-])cc1,-90*
COc1ccc(-c2ccc(SCC(=O)NCc3ccco3)nn2)cc1,-78*
Cc1csc(Nc2ccccc2)[n+]1-c1ccccc1,-69*
COc1ccc(NC(=O)C2Cc3ccccc3O/C2=N\O)cc1 (stereo not given),-82*
COc1ccc(C(=O)Nc2ccc3nc(N4CCN(C)CC4)cc(C)c3c2)c(OC)c1,-78*
COc1cccc(C(=O)Nc2nc3c(s2)CN(C)CC3)c1,-85*
O=S(=O)(c1ccc(NC(=S)NCc2cccnc2)cc1)N1CCCCC1,86
O=C(CN1CCN(CCN2C(=O)c3cccc4cccc(c34)C2=O)CC1)c1ccc(F)cc1,-65*
c1ccc(-c2nnc(SCCC3OCCCO3)o2)cc1,-111*
CCOc1ccc(N(CC(=O)Nc2ccccc2C)S(=O)(=O)c2c(C)noc2C)cc1,59
CC(C)OCCOc1ccc2oc(-c3ccco3)cc(=O)c2c1,-115*
COc1cc(/C=N/Nc2ccc(C(F)(F)F)cn2)ccc1O,-147*
CN(Cc1ccccc1)c1ncnc2c1cnn2-c1ccccc1,-169*
COc1cc(/C=C(\C#N)c2nc3c(s2)CCCC3)ccc1O,-158*
COc1ccc(CNC(=O)c2ccc(N3CCCC3=O)cc2)cc1,-71*
O=C(CSc1nc(O)c(Cc2ccccc2)c(=O)[nH]1)c1ccccc1,-63*
Cc1cc(/C=C(\C#N)C(=O)NCC2CCCO2)c(C)n1-c1ccc(Cl)cc1 (stereo not given),-267*
O=C1CN(C(=O)OCc2ccccc2)c2ccccc2N1,-89*
SMILES,aSyn 5UTR act
CN1CCCC1CCNc1ccc2sc3ccccc3c(=O)c2c1 (stereo not given),-114*
Cc1ccc(C(=O)NC2CCCCCC2)cc1S(=O)(=O)N1CCOCC1,-70*
O=C(Nc1ccccc1)C1Cc2ccccc2CN1C(=O)c1ccco1 (stereo not given),-114*
COc1cc2[nH]c3ccccc3c2cc1C,-65*
O=[N+]([O-])c1cccc(-c2cn(-c3ccccc3)c(=S)[nH]2)c1,-179*
c1cnc2c(c1)ccc1cccnc12,85
c1ccn2c(SCc3cn4ccsc4n3)nnc2c1,-166*
Fc1ccc(/C=C\c2nccc3c2[nH]c2ccccc23)cc1,-139*
COc1ccccc1OCCCC(=O)Nc1nccs1,-97*
Cc1cccc(C)c1Nc1nnc(SCc2nc3ccccc3s2)s1,-85*
Cc1cccc(NC(=O)Nc2cc(C)on2)c1,-73*
COc1cccc2sc3ccc(NCc4ccc5c(c4)OCO5)cc3c(=O)c12,-63*
COc1cc(C(=O)Nc2ccc(N(C)C)cc2)c([N+](=O)[O-])cc1OC,-75*
Fc1ccccc1NC(=S)N/N=C/c1ccccc1Br,-248*
O=C(Nc1ccc2c(c1)OCCO2)c1c(F)cccc1F,-122*
CCOc1ccc(C(=O)Nc2cccc([N+](=O)[O-])c2)cc1Br,-138*
